Data: the supplement of paper PMC7057948, “A genome-wide approach for identification and characterisation of metabolite-inducible systems” (Nature Communications, 2020)
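Also: RFP excited at 585 nm with emission read at 620 nm, culture medium blanks subtracted from fluorescence and absorbance prior to normalisation.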

The molecules below were run on FdsR/P_H16_RS03165 formate biosensor (pEH134) (assay: relative induction of RFP reporter vs primary effector (background-corrected); higher = stronger activation of the biosensor). Conditions: inducer concentration 5 mM; 6 h; Cupriavidus necator H16; minimal medium + 0.4% gluconate.
Description: (§1)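 C. necator H16 strains, each carrying one of 21 transcription factor/inducible promoter–mRFP biosensor plasmids, were grown in minimal medium in 96-well plates (robotic platform). Each was exposed to 46 structurally or metabolically related compounds at 5 mM at 30 °C. OD-normalised RFP fluorescence was read 6 h later and expressed as relative induction (%) = 100 × (FL compound − FL uninduced)/(FL primary inducer − FL uninduced); mean of n=4.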
In the case of `Oc1ccccc1O` [catechol], the “relative induction of RFP reporter” value is reported as -2.57%. `Oc1ccc(O)cc1` [hydroquinone] was tested, and the “relative induction of RFP reporter” value was 11.3%. With `NC(=O)CC[C@H](N)C(=O)O` [L-glutamine] the “relative induction of RFP reporter” value was 4.9%. For `Cn1c(=O)c2c(ncn2C)n(C)c1=O` [caffeine], the “relative induction of RFP reporter” value was 5.81%. With `O=CC(=O)O` [glyoxylate] the “relative induction of RFP reporter” value was -3.09%. With `NCC(O)C(=O)O` (stereo unspecified) [3-amino-2-hydroxypropanoate] the “relative induction of RFP reporter” value was -6.17%. In the case of `O=C(O)C(O)c1ccccc1` (stereo unspecified) [mandelic acid], the “relative induction of RFP reporter” value is reported as 1.81%. `O=C(O)C(O)C(=O)O` [tartronic acid] was tested, and the “relative induction of RFP reporter” value was -1.37%. With `N[C@@H](Cc1c[nH]c2ccccc12)C(=O)O` [L-tryptophan] the “relative induction of RFP reporter” value was 34.8%. `CCC(=O)O` [propanoate] was tested, and the “relative induction of RFP reporter” value was -1.16%. For `CC(N)CC(=O)O` (stereo unspecified) [3-aminobutanoate], the “relative induction of RFP reporter” value was -2.98%. With `CCCC(=O)O` [butyric acid] the “relative induction of RFP reporter” value was -1.59%.

The molecules below were run on GabR/P_H16_RS23655 GABA biosensor (pEH256) in the same assay as above. Conditions: inducer concentration 5 mM; 6 h; Cupriavidus necator H16; minimal medium + 0.4% gluconate.
Description: as §1
With `Oc1ccccc1O` [catechol] the “relative induction of RFP reporter” value was 3.82%. For `Oc1ccc(O)cc1` [hydroquinone], the “relative induction of RFP reporter” value was 8.11%. `NC(=O)CC[C@H](N)C(=O)O` [L-glutamine] was tested, and the “relative induction of RFP reporter” value was -2.05%. In the case of `Cn1c(=O)c2c(ncn2C)n(C)c1=O` [caffeine], the “relative induction of RFP reporter” value is reported as -0.00438%. `O=CC(=O)O` [glyoxylate] was tested, and the “relative induction of RFP reporter” value was -0.762%. For `NCC(O)C(=O)O` (stereo unspecified) [3-amino-2-hydroxypropanoate], the “relative induction of RFP reporter” value was -1.08%. For `O=C(O)C(O)c1ccccc1` (stereo unspecified) [mandelic acid], the “relative induction of RFP reporter” value was 1.32%. For `O=C(O)C(O)C(=O)O` [tartronic acid], the “relative induction of RFP reporter” value was -0.481%. In the case of `N[C@@H](Cc1c[nH]c2ccccc12)C(=O)O` [L-tryptophan], the “relative induction of RFP reporter” value is reported as -1.31%. `CCC(=O)O` [propanoate] was tested, and the “relative induction of RFP reporter” value was -3.91%. `CC(N)CC(=O)O` (stereo unspecified) [3-aminobutanoate] was tested, and the “relative induction of RFP reporter” value was -1.28%. With `CCCC(=O)O` [butyric acid] the “relative induction of RFP reporter” value was -2.45%.

Each molecule was assayed on HpdR/P_H16_RS18295 3-hydroxypropanoate biosensor (pEH010) in the same assay as above. Conditions: inducer concentration 5 mM; 6 h; Cupriavidus necator H16; minimal medium + 0.4% gluconate.
Description: as §1
In the case of `Oc1ccccc1O` [catechol], the “relative induction of RFP reporter” value is reported as 0.415%. With `Oc1ccc(O)cc1` [hydroquinone] the “relative induction of RFP reporter” value was 1.65%. In the case of `NC(=O)CC[C@H](N)C(=O)O` [L-glutamine], the “relative induction of RFP reporter” value is reported as -0.13%. For `Cn1c(=O)c2c(ncn2C)n(C)c1=O` [caffeine], the “relative induction of RFP reporter” value was 0.0271%. For `O=CC(=O)O` [glyoxylate], the “relative induction of RFP reporter” value was -0.292%. In the case of `NCC(O)C(=O)O` (stereo unspecified) [3-amino-2-hydroxypropanoate], the “relative induction of RFP reporter” value is reported as -0.132%. In the case of `O=C(O)C(O)c1ccccc1` (stereo unspecified) [mandelic acid], the “relative induction of RFP reporter” value is reported as 0.0419%. In the case of `O=C(O)C(O)C(=O)O` [tartronic acid], the “relative induction of RFP reporter” value is reported as 0.0561%. For `CCC(=O)O`, the “relative induction of RFP reporter” value was 0.144%. With `N[C@@H](Cc1c[nH]c2ccccc12)C(=O)O` [L-tryptophan] the “relative induction of RFP reporter” value was -0.00554%. With `CC(N)CC(=O)O` (stereo unspecified) [3-aminobutanoate] the “relative induction of RFP reporter” value was -0.191%. With `CCCC(=O)O` [butyric acid] the “relative induction of RFP reporter” value was -0.186%.
